# Source: PubChem BioAssay
# Most compounds without a hit are left out; they make up all but 11% or so of the library.
# Luciferase inh = inhibitors of firefly (Photinus pyralis) luciferase | purified P. pyralis luciferase, luminescence, biochemical | 2.5% of 76,000 active | Potency, µM (highest dose often 115 µM), actives largely listed as inhibitors | P08659 | AID 1347043; further: nearly all actives have a fitted effect of over 65% in size
#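 FLuc 10nM, D-luciferin 10uM, ATP 10uM, Mg acetate 10mM, Tris acetate pH 7.5, Tween/BSA; cpd qHTS; enzyme added last; CCD luminescence.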
# HEK293 tox = HEK 293 cell cytotoxicity. 6.6% of 94,000 active. AID 1345083. HEK 293 viability, ATP luminescence (CellTiter-Glo), 48-72 h. Potency, µM (series often up to 115 µM), inactives show at the top dose activity change, negative = cytotoxicity, usual class: inhibitors; further: nearly all actives have a fitted effect of over 60% in size
#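 HEK 293 cells seeded at 250 cells/well were exposed to compound for 48 or 72 hr at 37 degree Celsius. Viability taken as ATP content by CellTiter-Glo luminescence.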
# hNpr1 antagonist = antagonists of human natriuretic peptide receptor Npr1. P16066. HEK293 hNpr1 GloSensor cGMP, ANP-stimulated luminescence. Potency, µM (top dose mostly 46.3 µM), inactives show at the highest dose activity change, negative = inhibition, actives largely listed as inhibitors. 1.6% of 76,000 active. AID 1347048; calls by dose curve; further: nearly all actives have a fitted effect of over 60% in size
#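 Compound pre-incubated 30 min at room temperature on GloSensor-loaded HEK293 cells stably carrying hNpr1 and the pGS-40F cGMP biosensor. Stimulation uses hNppA at 0.1 nM final; luminescence is taken at baseline and 20 min post-agonist.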
# NIH3T3 tox = cytotoxic compounds in NIH 3T3 cells | NIH 3T3 viability, CellTiter-Glo ATP luminescence, 48-72 h | Potency, µM (highest dose often 96.7 µM), for the others: at the top dose activity change, negative = cytotoxicity, usual class: inhibitors | 4.3% of 94,000 active; further: nearly all actives have a fitted effect of over 55% in size
#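 Cytotoxicity was measured by CellTiter-Glo ATP luminescence after 48 or 72 h compound exposure at 37 °C. Mouse NIH 3T3 fibroblasts were seeded at 400 cells/well and dosed by 23 nL pin transfer.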
# * hit, by the source's call; i = inactive; ? = inconclusive; nt = no result given; [ ] = another dose, or the depositor's remark. Unless noted, the call rests on the fitted dose curve; in most records, active means well fitted curve in the direction sought with a large enough effect; inconclusive means small, poorly fitted or top-dose-only effect, or another doubt; inactive means no such curve, though single readings can be large; an effect the other way counts as inactive or inconclusive. On the % scale 0 is the no-effect control and ±100 the full control effect; potency means the concentration at half of the fitted maximal effect.
SMILES,Luciferase inh,HEK293 tox,hNpr1 antagonist,NIH3T3 tox
O=C(Cc1cccc(F)c1)NCCn1ccn2nc(-c3ccc(F)cc3)cc2c1=O,?,?,-16.4%,-21.8%
CC1CCN(CC2CCCN(C(=O)NC3CCCCC3)CC2)CC1 (centres undefined),nt,-14.4%,nt,-26.8%
O=C(c1ccc(F)cc1)N1CCC2(CC1)CCN(CCc1ccccc1)c1ccccc1O2,i,39.8µM*,0.0%,?
CC1=C[C@@H](CNC(=O)Nc2ccc(F)cc2)[C@H](C(C)C)C[C@H]1Cc1nc2c(C)cccc2[nH]1,?,?,-22.7%,39.8µM*
CC(C)NC(=O)N[C@H]1CCN2C(=O)c3cc(-c4ccc(F)cc4F)ccc3NC(=O)[C@H]12,i,?,-5.7%[70.6 µM],-28.3%[174 µM]
COc1ccc(C(=O)N2CCCC2C(=O)N2CCC(N3Cc4cccn4C3=O)CC2)cc1 (centres undefined),nt,-18.1%,nt,-33.1%
CC(C)CCNC[C@H]1O[C@H](Cc2cc(-c3ccc(F)cc3)on2)CC[C@@H]1O,?,89.1µM*,?,50.1µM*
CCOC(=O)[C@H]1C[C@]2(CCCCN(CCOC)C2=O)N(C(=O)COC(C)=O)[C@H]1c1ccccc1,nt,-18.5%,nt,?
CS(=O)(=O)c1cnc(NCCCc2ccccc2)nc1C1CCCNC1 (centres undefined),i,?,0.3%,?
CCOC(=O)C1CCN(C(=O)c2ccc3nnc(-c4cccnc4)n3c2)CC1,nt,-18.1%,nt,-23.5%
Cc1cnc(CC2CCN(C(=O)COc3ccc(F)cc3)CC2)n1Cc1ccc(F)cc1,i,?,1.7%,?
COc1ccc(CN2CC3(CCN(C(=O)c4cc(-c5ccc(F)cc5)n[nH]4)CC3)C2=O)cc1,i,89.1µM*,-14.7%,?
O=C(NC1CCC(O)CC1)c1ccc(-c2ncc3cnc(-c4cccc(F)c4)cn23)cc1 (centres undefined),i,70.8µM*,-2.6%[70.6 µM],-25.8%[138 µM]
Cc1cc(C)c(CNC(=O)c2nc(-c3cccnc3)cc3c2ccn3C(C)C)c(=O)[nH]1,i,100µM*,-4.1%[70.6 µM],?
O=C(c1ccc(C(F)(F)F)cc1)N1CCCC(C(=O)N2CCC(N3CCCC3=O)CC2)C1 (centres undefined),nt,-2.0%,nt,-14.5%
CC1=C(C(=O)NC(C)(C)C)C(c2ccc(Cl)cc2)N2C(CC(=O)N3CCCC3)=CSC2=N1 (centres undefined),i,?,-17.1%,44.7µM*
CC(C(=O)NCc1ccccc1)N1C(=O)COc2ccc(C(=O)COc3ccc(F)cc3)cc21 (centres undefined),i,?,1.9%,-29.0%
O=C(c1cccnc1)N1CCN(c2cc(-c3cccs3)[nH]n2)CC1,i,?,-2.7%,-15.2%
CC1(C)[C@H]2CC[C@@H](CNC(=O)c3ccc(Cl)nc3)[C@@H]1C2,i,?,-6.9%[70.6 µM],79.4µM*
Cc1nn2c(c1-c1ccccc1-c1ccccc1)N(C(=O)C1CCOCC1)CCC2,i,-10.3%[172 µM],2.7%[70.6 µM],?
O=C([C@@H]1Cc2nc[nH]c2CN1Cc1ccc(Cl)cc1)N1CCC(Cc2ccccc2)CC1,i,?,-2.8%,?
CC(c1cccs1)N(C)C(=O)Nc1ccc(Cl)cc1 (centres undefined),44.7µM*,?,0.6%[70.6 µM],79.4µM*
Cc1ccccc1C(=O)NC1CCCN(c2ccc3nnc(C)n3n2)C1 (centres undefined),nt,-13.8%[172 µM],nt,?
O=C(NC[C@H]1OC[C@@H](N(Cc2ccccc2)Cc2ccccc2)[C@@H]1O)Nc1ccccc1,i,79.4µM*,-13.1%[70.6 µM],?
Cc1ccc(-c2cc(N3CCC(CNC(=O)c4n[nH]c5c4CCCC5)CC3)n[nH]2)cc1,?,?,?,28.2µM*
SMILES,Luciferase inh,HEK293 tox,hNpr1 antagonist,NIH3T3 tox
COCCCNC(=O)C(NC(=O)c1ccc(C)cc1)C1CCN(C(=O)c2cccs2)CC1 (centres undefined),i,-25.6%,-11.6%,?
O=C(C1CC1)N1CCN(c2nccc(Nc3ccccc3F)n2)CC1,nt,63.1µM*,nt,?
CCN(CC1CCCO1)C(=O)C1CCN(c2nc(-c3ccccc3)nc3c2CCC3)CC1 (centres undefined),i,?,0.0%,?
CC1=C[C@@H](CN2CCOCC2)[C@H](C(C)C)C[C@H]1Cc1nnc(-c2ccccc2F)o1,i,89.1µM*,-19.9%[70.6 µM],?
Cc1ncsc1C(=O)N1CCC2(CC1)OC(=O)N(Cc1ccccc1)C2(C)c1cccnc1 (centres undefined),i,i,3.7%,22.4µM*
CN(CC(=O)N1CCC(CCOc2ccccc2F)C1)S(=O)(=O)c1cccs1 (centres undefined),i,50.1µM*,-16.3%,?
CCOc1ccc2c(n1)CCN(C(=O)Nc1ccc(C)c(C)c1)C2,28.2µM*,?,-9.9%,?
CN(C)c1cccc(C(=O)NC2CCN(c3cnn(C)c(=O)c3)CC2)c1,25.1µM*,i,2.7%,-5.9%
Cc1ccc(-c2cccc(CN3CCCC3C(=O)NC(C)C)c2)cc1Cl (centres undefined),nt,22.4µM*,nt,22.4µM*
COc1ccccc1-c1[nH]nc2ncc(-c3ccc(C)cc3)nc12,i,?,-16.5%[70.6 µM],-72.6%[138 µM]
